Experimental data reported in PubChem BioAssay AID485297 (National Center for Advancing Translational Sciences (NCATS), 2010).
The campaign covered roughly 320,000 compounds. About 9,100 (2.8%) were called active. Where a call stands in place of a potency, no number is given. Another 3% or so got no clear call; they are omitted. This is one part of a sample in which actives are shown more often than they occur. Calls follow the shape of the dose curve; as a rule, active = well fitted activation curve with a large enough effect; inconclusive = small, poorly fitted or top-dose-only effect; inactive = no such curve, though single readings can be large or run the other way.

Assay: qHTS Assay for Rab9 Promoter Activators; also: nearly all actives have a fitted effect of over 60% in size
Details: Huh7 Rab9 promoter-luciferase reporter, luminescence, 24 h; series mostly up to 9.22 µM
Summary of the method: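 Cells were plated at 1500 per well in reduced-serum medium with 10% FBS and left 2 h. Compound in DMSO was then added for 24 h at 37 °C. Reporter signal was read by luminescence after 10 min with luciferase detection reagent.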
Potency is read from the fitted curve at half-maximal effect.

Row | Structure (SMILES) | Potency | activation, negative = inhibition
1 | O=C(CSc1nnc(Nc2ccccc2)s1)Nc1cccnc1Cl | inactive | –
2 | Cc1ccc(-c2cn3cc([N+](=O)[O-])ccc3n2)cc1 | 355 nM (active) | –
3 | CC(=O)NCCc1nc2cc(NC(=O)c3ccccc3)ccc2n1C | 3550 nM (active) | –
4 | Cc1ccc(S(=O)(=O)Nc2nc(CN3CCOCC3)nc3sc(C)c(C)c23)cc1 | inactive | –
5 | N#Cc1ccc(OCC(=O)NC(=O)NC2CCS(=O)(=O)C2)cc1 (centres undefined) | inactive | –
6 | CCc1ccc(NC(=O)N2CCN(c3ccccc3)CC2)cc1 | inactive | –
7 | COc1ccccc1C(CNC(=O)c1ccc(C)c(S(=O)(=O)N2CCCCC2)c1)N(C)C (centres undefined) | inactive | –
8 | N#Cc1ccc(OCc2nnc(-c3ccc([N+](=O)[O-])cc3)o2)cc1 | inactive | –
9 | Cc1[nH]n(C(N)=S)c(=O)c1N=Nc1ccc(Cl)cc1Cl | 3980 nM (active) | –
10 | CCC(=O)Nc1ccc2nn(-c3ccc(F)cc3)nc2c1 | 631 nM (active) | –
11 | Cc1ccc(Nc2nc(N)nc(CSc3nnc(C)s3)n2)cc1 | 4470 nM (active) | –
12 | Nn1c(SCC(=O)Nc2nccs2)nnc1-c1ccco1 | inactive | –
13 | Cc1ccc(C(=O)Cc2nnc(C)s2)cc1 | 2820 nM (active) | –
14 | Cc1ccc2[nH]cc(CCCN3C(=O)c4ccccc4C3=O)c2c1 | inactive | –
15 | N#Cc1c(NC(=O)C2CCCO2)sc2c1CCCCC2 (centres undefined) | 2240 nM (active) | –
16 | Cc1ccc(NC(=O)c2c(NC(=O)CCC(=O)O)sc3c2CCCCC3)cc1 | inactive | –
17 | Cc1ccc(C(=O)N/C(=C/c2cccs2)C(=O)NCC2CCCO2)cc1 (centres undefined) | inactive | –
18 | COc1cccc(NC(=O)CN(C)C(=O)c2cc(C3CC3)nn2-c2ccccc2)c1 | inactive | –
19 | O=C(c1cc(-c2cccs2)on1)N1CCCCC1 | 562 nM (active) | –
20 | C[C@H](NC(=O)c1[nH]cnc1C(=O)Nc1nccs1)c1ccccc1 | inactive | –
21 | CC(C)(C)OC(=O)Nc1ccc([C@@H](NC(=O)OC(C)(C)C)C(=O)OC(C)(C)C)cc1 | inactive | –
22 | COc1ccccc1CNC(=O)COC(=O)c1sc(C)nc1C | inactive | –
23 | c1ccc(CN=C2Nc3ccccc3CS2)nc1 | 891 nM (active) | –
24 | COc1ccc(-n2nnnc2-c2nc3ccccc3s2)cc1 | 2820 nM (active) | –
25 | CC(=O)C[C@@H](O)CC(=O)[C@H]1OC(=O)CCCCCCc2ccccc21 | inactive | –

Row | Structure (SMILES) | Potency | activation, negative = inhibition
26 | Cc1cc(C(=O)OCC(=O)Nc2ccccc2Cl)c(C)o1 | inactive | –
27 | COc1cc2c(cc1OC)CN(C(C)C(=O)Nc1cccc(S(=O)(=O)N3CCOCC3)c1)CC2 (centres undefined) | inactive | –
28 | CCCn1nc(C(=O)OCc2nc(N)nc(Nc3ccccc3C)n2)c2ccccc2c1=O | inactive | –
29 | Cc1nnc(NC(=O)/C=C/c2ccco2)s1 | inactive | –
30 | CC(=O)Cn1cnc2c(cnn2-c2ccccc2)c1=O | inactive | –
31 | O=C(Nc1cccc(NC(=O)c2ccc(Br)cc2)c1)c1ccccc1 | inactive | –
32 | O=C1c2cccc(OCC(=O)N3N=C(c4cccs4)CC3c3ccc(F)cc3)c2CCN1Cc1ccccc1 (centres undefined) | inactive | –
33 | COc1ccc(/C=N/Nc2nc3ccccc3c(=O)[nH]2)cc1 | 1580 nM (active) | –
34 | O=C(NCc1ccccc1CN1CCCC1)c1cccc(S(=O)(=O)Nc2ccc(F)cc2)c1 | inactive | –
35 | O=C(Nc1cc(Cl)ccc1N1CCOCC1)c1ccc(N2CCCC2=O)cc1 | inactive | –
36 | Cc1ccc2nc(SCC(=O)NC3CCCC3)[nH]c2c1 | inactive | –
37 | Cc1ccc(OCCC(=O)Nc2ccc(S(=O)(=O)Nc3nccs3)cc2)cc1 | inactive | –
38 | COc1cccc(C(=O)N/N=C(\C)c2cccc(NC(=O)c3ccc(F)cc3)c2)c1OC | inactive | –
39 | CCn1nc(C(=O)OCC(=O)N2c3ccccc3CC2C)c2ccccc2c1=O (centres undefined) | inactive | –
40 | O=C(Nc1ncccc1O)c1ccc(S(=O)(=O)N2CCCC2)cc1 | inactive | –
41 | COc1ccc2c3c(c(=O)oc2c1)C1O[C@](CCCCN2C(=O)c4ccccc4C2=O)(Cc2c1ccc1ccccc21)O3 | – | -1.17% [at 1.84 µM] (inactive)
42 | O=C1C=C(c2cccc(Cl)c2O)C[C@@H](c2ccc(F)cc2)C1 | inactive | –
43 | CCCCN(CC(=O)Nc1cccc(S(=O)(=O)N2CCCC2)c1)Cc1nc2ccccc2c(=O)[nH]1 | inactive | –
44 | COCCn1cnnc1SCC(=O)Nc1cccc(S(=O)(=O)N2CCCCC2)c1 | inactive | –
45 | C=CCC(NC(=O)Cc1ccccc1)C(=O)NCCC (centres undefined) | inactive | –
46 | O=C(Cc1cccs1)Nc1ccc([N+](=O)[O-])cc1 | inactive | –
47 | CCOc1ccc(NC(=O)CN(C)C(=O)CSc2ccccc2)cc1OCC | inactive | –
48 | Nc1ccn(CC(=O)N2CCN(c3ccccn3)CC2)c(=O)n1 | inactive | –
49 | Cc1ccc(NC(=O)COC(=O)C2C3CC4OC(=O)C2C4C3)cc1Cl (centres undefined) | inactive | –
50 | O=C1C(C=NCC2CCCO2)=C(O)c2ccccc21 (centres undefined) | 2820 nM (active) | –

Row | Structure (SMILES) | Potency | activation, negative = inhibition
51 | CCC(=O)Nc1ccc(C(=O)Nc2cc(C)on2)cc1 | inactive | –
52 | CCN(c1ccccc1)S(=O)(=O)c1cccc(C(=O)NCc2ccccc2CN2CCOCC2)c1 | inactive | –
53 | O=C(CCN1C(=O)c2ccncc2C1=O)Nc1ccc2c(c1)OCCO2 | inactive | –
54 | CC(=O)NCc1ccc(-c2csc(NC(=O)CCCc3nc4ccccc4c(=O)[nH]3)n2)cc1 | inactive | –
55 | COc1ccc(CNC(=O)CN2C(=O)NC3(CCCc4sccc43)C2=O)cc1 (centres undefined) | inactive | –
56 | Cc1cccc(CSc2nnc(NC(=O)CSc3nnc(C)s3)s2)c1 | inactive | –
57 | CCOC(=O)c1sc(NC(=O)c2sc(C)nc2C)nc1C | inactive | –
58 | COc1cccc(COc2ccc(N(C)S(=O)(=O)c3ccccc3)cc2)c1 | inactive | –
59 | O=C(NC1=NCCS1)c1ccc(Cl)s1 | 3980 nM (active) | –
60 | Cc1cc(C)cc(NC(=O)NC2CCN(CC(=O)Nc3cccc(Cl)c3C)CC2)c1 | inactive | –
61 | Cc1cccc(C(=O)c2cccc(C)c2)c1 | inactive | –
62 | O=C1CCC(=O)N(c2ccccc2)N1 | inactive | –
63 | CN1CCCC(OC(=O)COc2ccc(Br)cc2)C1 (centres undefined) | inactive | –
64 | CC1CCCCC1NC(=O)COC(=O)Cc1ccc(Cl)cc1 (centres undefined) | inactive | –
65 | Cc1ccc(S(=O)(=O)N2CCOCC2)cc1NC(=O)COC(=O)c1cnccn1 | inactive | –
66 | CC(=O)c1ccccc1NC(=O)C1CC(=O)N(c2ccc3c(c2)OCCO3)C1 (centres undefined) | inactive | –
67 | Cc1csc(NC(=O)C2=COCCO2)n1 | 3550 nM (active) | –
68 | Cc1ccc(S(=O)(=O)Cc2cc(-c3ccc(Cl)cc3)no2)cc1 | inactive | –
69 | COc1ccc2c(C)cc(SCC(=O)NCC3CCCO3)nc2c1 (centres undefined) | inactive | –
70 | CCCCNC(=O)Cn1nc(C)c(S(=O)(=O)N2CCOCC2)c1C | inactive | –
71 | Brc1ccc2nc(N3CCCC3)sc2c1 | 1410 nM (active) | –
72 | O=C(OCc1cc(=O)n2ccsc2n1)C1(c2ccc(Cl)cc2)CC1 | inactive | –
73 | COc1ccc2c(c1)[C@H]1[C@H](CO2)[C@H](c2ccccc2)[C@]2(C)C(=O)Nc3cc(F)c(F)cc3C(=O)N12 | inactive | –
74 | O=C(Nc1ccn(Cc2ccccc2)n1)c1n[nH]c([N+](=O)[O-])c1Cl | 355 nM (active) | –
